Reference: PubChem BioAssay (NCATS)
Records with an inconclusive call do not appear. Active and inactive are the calls of the source. The call rests on the fitted dose curve; in most records, active means well fitted curve in the direction sought with a large enough effect; inconclusive means small, poorly fitted or top-dose-only effect, or another doubt; inactive means no such curve, though single readings can be large; an effect the other way counts as inactive or inconclusive.

Assays:
[1] = qHTS for Inhibitors of Plasmodium falciparum (DD2) proliferation (AID 504314);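 further: parasite DNA measured by SYBR Green fluorescence after red cell lysis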
Summary of the method: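 Erythrocytes infected with P. falciparum (0.3% parasitemia, 2.5% hematocrit final) were incubated with compounds for 72 h at 37C, 5% CO2. Parasite DNA was detected by SYBR Green I fluorescence after saponin/Triton lysis, normalized to artemisinin (0.29 uM) and DMSO controls.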

[2] = qHTS for Inhibitors of Plasmodium falciparum (GB4) proliferation (AID 504315); further: nearly all actives have a fitted effect of over 50% in size
Summary of the method: (§1)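 Erythrocytes infected with P. falciparum line (0.3% parasitemia, 2.5% hematocrit final) incubated with compounds 72 h at 37 °C, 5% CO2; SYBR Green lysis buffer added, fluorescence read next day. Normalized to 0.29 uM artemisinin and DMSO.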

[3] = qHTS for Inhibitors of Plasmodium falciparum (7G8) proliferation (AID 504316); further: series mostly up to about 6.7 µM; nearly all actives have a fitted effect of over 65% in size
Summary of the method: as §1

[4] = qHTS for Inhibitors of Plasmodium falciparum (HB3) proliferation (AID 504318); further: nearly all actives have a fitted effect of over 60% in size
Summary of the method: as §1

[5] = qHTS for Inhibitors of Plasmodium falciparum (CP250) proliferation (AID 504320)
Summary of the method: as §1

Measured: Potency

COC(=O)C1=C(C(=O)OC)[C@@H]2N(C)c3ccccc3[C@@]23C[C@@H](C(=O)OC)N(S(=O)(=O)c2c(C)noc2C)C3=N1
inactive: [1] | [2]

CCCNC(=O)N1C2=NC(C(=O)OC)=C(C(=O)OC)[C@@H]3Nc4ccccc4[C@]23C[C@H]1C(=O)OC
inactive: [1] | [2] | [3]

CC#CCN1c2ccccc2[C@]23CCC(=O)N(CCCOC(C)C)C2=NC(C(=O)OC)=C(C(=O)OC)[C@H]13
inactive: [1] | [2]

COC(=O)CCC(=O)OC1(C)C(=O)C=C2C=C(C3CC3)N(c3ccccc3)C=C2C1=O (stereo not drawn)
inactive: [1] | [2]

COC(=O)CCC(=O)OC1(C)C(=O)C2=CN(Cc3ccco3)C(c3ccc(OC)cc3)=CC2=C(Br)C1=O (stereo not drawn)
inactive: [1] | [2]

COC(=O)CCC(=O)OC1(C)C(=O)C2=CN(C(CO)CO)C(c3ccc(OC)cc3)=CC2=C(Br)C1=O (stereo not drawn)
inactive: [1] | [2] | [3] | [4] | [5]

COc1cccc([C@@H]2Oc3ccc(Br)cc3C(=O)[C@@H]2OC(=O)Nc2cc(OC)c(OC)c(OC)c2)c1
inactive: [1] | [2] | [3] | [4] | [5]

CCCCC1=CC2=CC(=O)C(C)(OC(=O)CC)C(=O)C2=CN1CC(C)C (stereo not drawn)
inactive: [1] | [2] | [3]

CCN(CC)CCCN1C=C2C(=O)C(C)(OC(=O)CCc3ccccc3)C(=O)C=C2C=C1c1ccc(C#N)cc1 (stereo not drawn)
inactive: [1] | [2] | [3] | [4] | [5]

COCCN1C(=O)N[C@@H](c2cccc(F)c2)C(C(=O)OC)=C1C
inactive: [1] | [2] | [3] | [4]
